Results published in PubChem BioAssay AID1159580 (chemical genetic matrix, 2015).
“And” between values parts separate entries of the source, which are not always exact repeats. Equal entries are not always repeated. Hit rate of the full screen: of about 5,500 compounds, about 2,000 (36%) were called active. Inconclusive results (about 18%) are left out. No stated cut-off is given here; in the data, active means normalized growth mostly below about 0.91 (no sharp cut-off); inconclusive means no clear call, values can overlap the other calls; inactive means mostly above about 0.92. The list shows a part of the results.

Test: chemical genetic growth profiling, strain panel (AID 1159580);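 further: tested at 20 µM; growth read once vehicle control cultures reached saturation at 30 °C; 1 = growth at the plate median or of vehicle wells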
Conditions: growth OD

Measured: normalized growth

C=C1CCC(C2CC(=O)OC2=O)C(=O)CCC2C1CC2(C)C (centres undefined)
inactive: S. cerevisiae deletion strains, locus YAL021C, strain ccr4, stronger effect = lower value 0.991 | S. cerevisiae deletion strains, locus YAL026C, strain drs2, stronger effect = lower value 1 | S. cerevisiae deletion strains, locus YAL030W, strain snc1, stronger effect = lower value 1.01 | S. cerevisiae deletion strains, locus YBL061C, strain skt5, stronger effect = lower value 1 | S. cerevisiae deletion strains, locus YBR009C, strain hhf1, stronger effect = lower value 1 | S. cerevisiae deletion strains, locus YBR021W, strain FUR4, stronger effect = lower value 1 | S. cerevisiae deletion strains, locus YBR023C, strain chs3, stronger effect = lower value 1 | S. cerevisiae deletion strains, locus YBR171W, strain sec66, stronger effect = lower value 1 | S. cerevisiae deletion strains, locus YBR229C, strain ROT2, stronger effect = lower value 1.01 | S. cerevisiae deletion strains, locus YBR231C, strain swc5, stronger effect = lower value 1 | S. cerevisiae deletion strains, locus YBR279W, strain paf1, stronger effect = lower value 1.01 | S. cerevisiae deletion strains, locus YCL011C, strain gbp2, stronger effect = lower value 1 | S. cerevisiae deletion strains, locus YCL016C, strain dcc1, stronger effect = lower value 0.993 | S. cerevisiae deletion strains, locus YCL029C, strain bik1, stronger effect = lower value 1.02 | S. cerevisiae deletion strains, locus YCL069W, strain vba3, stronger effect = lower value 1.02 | S. cerevisiae deletion strains, locus YCR088W, strain abp1, stronger effect = lower value 1.01 | S. cerevisiae deletion strains, locus YDL005C, strain med2, stronger effect = lower value 1.01 | S. cerevisiae deletion strains, locus YDL035C, strain GPR1, stronger effect = lower value 0.995 | S. cerevisiae deletion strains, locus YDL040C, strain nat1, stronger effect = lower value 1.01 | S. cerevisiae deletion strains, locus YDL074C, strain BRE1, stronger effect = lower value 1.03 | S. cerevisiae deletion strains, locus YDL101C, strain DUN1, stronger effect = lower value 1.02 | S. cerevisiae deletion strains, locus YDL134C, strain PPH21, stronger effect = lower value 1.04 | S. cerevisiae deletion strains, locus YDL185W, strain tfp1, stronger effect = lower value 1.02 | S. cerevisiae deletion strains, locus YDL192W, strain arf1, stronger effect = lower value 1.01 | S. cerevisiae deletion strains, locus YDR001C, strain nth1, stronger effect = lower value 1 | S. cerevisiae deletion strains, locus YDR069C, strain doa4, stronger effect = lower value 0.988 | S. cerevisiae deletion strains, locus YDR101C, strain arx1, stronger effect = lower value 0.972 | S. cerevisiae deletion strains, locus YDR137W, strain rgp1, stronger effect = lower value 1.01 | S. cerevisiae deletion strains, locus YDR159W, strain sac3, stronger effect = lower value 0.97 | S. cerevisiae deletion strains, locus YDR162C, strain NBP2, stronger effect = lower value 1 | S. cerevisiae deletion strains, locus YDR195W, strain ref2 0.986 | S. cerevisiae deletion strains, locus YDR297W, strain sur2, stronger effect = lower value 1 | S. cerevisiae deletion strains, locus YDR318W, strain mcm21, stronger effect = lower value 1 | S. cerevisiae deletion strains, locus YDR334W, strain swr1, stronger effect = lower value 1 | S. cerevisiae deletion strains, locus YDR335W, strain msn5, stronger effect = lower value 1.02 | S. cerevisiae deletion strains, locus YDR388W, stronger effect = lower value 1 | S. cerevisiae deletion strains, locus YDR392W, strain spt3, stronger effect = lower value 0.876 | S. cerevisiae deletion strains, locus YDR502C, strain sam2, stronger effect = lower value 1.03 | S. cerevisiae deletion strains, locus YEL003W, strain gim4, stronger effect = lower value 1.01 | S. cerevisiae deletion strains, locus YEL037C, strain rad23, stronger effect = lower value 1.01 | S. cerevisiae deletion strains, locus YEL061C, strain CIN8 (second series), stronger effect = lower value 1.01 | S. cerevisiae deletion strains, locus YER015W, strain faa2, stronger effect = lower value 1.02 | S. cerevisiae deletion strains, locus YER016W, strain bim1, stronger effect = lower value 1 | S. cerevisiae deletion strains, locus YER110C, stronger effect = lower value 1.01 | S. cerevisiae deletion strains, locus YER111C, strain swi4, stronger effect = lower value 1.01 | S. cerevisiae deletion strains, locus YER155C, strain BEM2 (second series), stronger effect = lower value 0.983 | S. cerevisiae deletion strains, locus YER155C, strain BEM2, stronger effect = lower value 1.01 | S. cerevisiae deletion strains, locus YER167W, strain BCK2, stronger effect = lower value 1 | S. cerevisiae deletion strains, locus YFR010W, strain ubp6, stronger effect = lower value 1.01 | S. cerevisiae deletion strains, locus YGL078C, strain dbp3, stronger effect = lower value 1.03 | S. cerevisiae deletion strains, locus YGL086W, strain mad1, stronger effect = lower value 1.01 | S. cerevisiae deletion strains, locus YGL167C, strain pmr1, stronger effect = lower value 1.01 | S. cerevisiae deletion strains, locus YGL173C, strain kem1, stronger effect = lower value 1 | S. cerevisiae deletion strains, locus YGL227W, strain vid30, stronger effect = lower value 1.01 | S. cerevisiae deletion strains, locus YGL240W, strain doc1, stronger effect = lower value 0.987 | S. cerevisiae deletion strains, locus YGL248W, strain PDE1, stronger effect = lower value 1.04 | S. cerevisiae deletion strains, locus YGL253W, strain hxk2, stronger effect = lower value 1.03 | S. cerevisiae deletion strains, locus YGR078C, strain PAC10, stronger effect = lower value 1.04 | S. cerevisiae deletion strains, locus YGR135W, strain pre9, stronger effect = lower value 1.05 | S. cerevisiae deletion strains, locus YGR252W, strain gcn5, stronger effect = lower value 1.09 | S. cerevisiae deletion strains, locus YHR013C, strain ard1, stronger effect = lower value 1.01 | S. cerevisiae deletion strains, locus YHR027C, strain rpn1, stronger effect = lower value 1 | S. cerevisiae deletion strains, locus YHR030C, strain SLT2, stronger effect = lower value 0.975 | S. cerevisiae deletion strains, locus YHR079C, strain IRE1 (second series), stronger effect = lower value 1.01 | S. cerevisiae deletion strains, locus YHR079C, strain IRE1, stronger effect = lower value 0.974 | S. cerevisiae deletion strains, locus YHR094C, strain hxt1, stronger effect = lower value 0.995 | S. cerevisiae deletion strains, locus YHR129C, strain ARP1, stronger effect = lower value 1.02 | S. cerevisiae deletion strains, locus YHR142W, strain chs7, stronger effect = lower value 1.04 | S. cerevisiae deletion strains, locus YHR200W, strain rpn10, stronger effect = lower value 1.03 | S. cerevisiae deletion strains, locus YIL066C, strain RNR3, stronger effect = lower value 1.01 | S. cerevisiae deletion strains, locus YIL073C, strain SPO22, stronger effect = lower value 1.02 | S. cerevisiae deletion strains, locus YIL125W, strain kgd1, stronger effect = lower value 0.98 | S. cerevisiae deletion strains, locus YIR030C, strain dcg1, stronger effect = lower value 1.01 | S. cerevisiae deletion strains, locus YJL092W, strain hpr5, stronger effect = lower value 1.02 | S. cerevisiae deletion strains, locus YJL095W, strain BCK1 (second series), stronger effect = lower value 1 | S. cerevisiae deletion strains, locus YJL095W, strain BCK1, stronger effect = lower value 1.06 and 0.979 | S. cerevisiae deletion strains, locus YJL115W, strain asf1, stronger effect = lower value 0.999 | S. cerevisiae deletion strains, locus YJL129C, strain trk1, stronger effect = lower value 0.989 | S. cerevisiae deletion strains, locus YJL134W, strain LCB3, stronger effect = lower value 0.997 | S. cerevisiae deletion strains, locus YJL154C, strain vps35, stronger effect = lower value 1.02 | S. cerevisiae deletion strains, locus YJL164C, strain tpk1, stronger effect = lower value 1 | S. cerevisiae deletion strains, locus YJL166W, strain qcr8, stronger effect = lower value 1 | S. cerevisiae deletion strains, locus YJL168C, strain set2, stronger effect = lower value 1.02 | S. cerevisiae deletion strains, locus YJL187C, strain SWE1 (second series), stronger effect = lower value 1.04 | S. cerevisiae deletion strains, locus YJR066W, strain TOR1, stronger effect = lower value 0.929 | S. cerevisiae deletion strains, locus YJR075W, strain HOC1, stronger effect = lower value 1.02 | S. cerevisiae deletion strains, locus YKL009W, strain mrt4, stronger effect = lower value 1 | S. cerevisiae deletion strains, locus YKL068W, stronger effect = lower value 1 | S. cerevisiae deletion strains, locus YKL085W, strain MDH1 (second series), stronger effect = lower value 1 | S. cerevisiae deletion strains, locus YKL085W, strain MDH1, stronger effect = lower value 1 | S. cerevisiae deletion strains, locus YKL160W, strain elf1, stronger effect = lower value 1 | S. cerevisiae deletion strains, locus YKR001C, strain vps1, stronger effect = lower value 1 | S. cerevisiae deletion strains, locus YKR026C, strain gcn3, stronger effect = lower value 1.01 | S. cerevisiae deletion strains, locus YKR091W, strain srl3, stronger effect = lower value 1 | S. cerevisiae deletion strains, locus YLL001W, strain dnm1, stronger effect = lower value 1.01 | S. cerevisiae deletion strains, locus YLL026W, stronger effect = lower value 1 | S. cerevisiae deletion strains, locus YLL041C, strain sdh2, stronger effect = lower value 1.01 | S. cerevisiae deletion strains, locus YLR027C, strain aat2, stronger effect = lower value 1.02 | S. cerevisiae deletion strains, locus YLR039C, strain RIC1, stronger effect = lower value 1.04 | S. cerevisiae deletion strains, locus YLR058C, strain SHM2, stronger effect = lower value 1 | S. cerevisiae deletion strains, locus YLR102C, strain apc9, stronger effect = lower value 1.01 | S. cerevisiae deletion strains, locus YLR113W, strain HOG1, stronger effect = lower value 0.946 | S. cerevisiae deletion strains, locus YLR221C, strain rsa3, stronger effect = lower value 0.99 | S. cerevisiae deletion strains, locus YLR258W, strain gsy2, stronger effect = lower value 1.03 | S. cerevisiae deletion strains, locus YLR262C, strain YPT6 (second series), stronger effect = lower value 0.993 | S. cerevisiae deletion strains, locus YLR268W, strain sec22, stronger effect = lower value 0.975 | S. cerevisiae deletion strains, locus YLR320W, strain mms22, stronger effect = lower value 0.999 | S. cerevisiae deletion strains, locus YLR330W, strain CHS5, stronger effect = lower value 1.01 | S. cerevisiae deletion strains, locus YLR342W, strain FKS1, stronger effect = lower value 1 | S. cerevisiae deletion strains, locus YLR357W, strain rsc2, stronger effect = lower value 1.03 | S. cerevisiae deletion strains, locus YLR370C, strain arc18, stronger effect = lower value 1.01 | S. cerevisiae deletion strains, locus YLR371W, strain rom2, stronger effect = lower value 0.997 | S. cerevisiae deletion strains, locus YLR384C, strain iki3, stronger effect = lower value 1.01 | S. cerevisiae deletion strains, locus YLR418C, strain cdc73, stronger effect = lower value 1.09 | S. cerevisiae deletion strains, locus YML016C, strain PPZ1, stronger effect = lower value 1.01 | S. cerevisiae deletion strains, locus YML032C, strain rad52, stronger effect = lower value 0.999 | S. cerevisiae deletion strains, locus YML120C, strain ndi1, stronger effect = lower value 1 | S. cerevisiae deletion strains, locus YML124C, strain tub3, stronger effect = lower value 1 | S. cerevisiae deletion strains, locus YMR058W, strain fet3, stronger effect = lower value 1.02 | S. cerevisiae deletion strains, locus YMR078C, strain ctf18, stronger effect = lower value 1 | S. cerevisiae deletion strains, locus YMR125W, strain sto1, stronger effect = lower value 1 | S. cerevisiae deletion strains, locus YMR129W, stronger effect = lower value 1.01 | S. cerevisiae deletion strains, locus YMR205C, strain PFK2, stronger effect = lower value 0.98 | S. cerevisiae deletion strains, locus YMR223W, strain ubp8, stronger effect = lower value 1.01 | S. cerevisiae deletion strains, locus YMR231W, strain pep5, stronger effect = lower value 0.991 | S. cerevisiae deletion strains, locus YMR263W, strain SAP30, stronger effect = lower value 1.01 | S. cerevisiae deletion strains, locus YMR307W, strain GAS1, stronger effect = lower value 1.06 | S. cerevisiae deletion strains, locus YNL067W, strain RPL9B, stronger effect = lower value 1.02 | S. cerevisiae deletion strains, locus YNL071W, strain lat1, stronger effect = lower value 1.01 | S. cerevisiae deletion strains, locus YNL153C, strain GIM3, stronger effect = lower value 1.03 | S. cerevisiae deletion strains, locus YNL183C, strain NPR1, stronger effect = lower value 0.937 | S. cerevisiae deletion strains, locus YNL209W, strain ssb2, stronger effect = lower value 1 | S. cerevisiae deletion strains, locus YNL233W, strain BNI4, stronger effect = lower value 1.04 | S. cerevisiae deletion strains, locus YNL248C, strain rpa49, stronger effect = lower value 0.928 | S. cerevisiae deletion strains, locus YNL250W, strain rad50, stronger effect = lower value 1.03 | S. cerevisiae deletion strains, locus YNL271C, strain bni1, stronger effect = lower value 1.01 | S. cerevisiae deletion strains, locus YNL298W, strain CLA4, stronger effect = lower value 0.993 | S. cerevisiae deletion strains, locus YNL307C, strain MCK1, stronger effect = lower value 1.01 | S. cerevisiae deletion strains, locus YNL322C, strain KRE1 (second series), stronger effect = lower value 0.989 | S. cerevisiae deletion strains, locus YNR049C, strain mso1, stronger effect = lower value 1.01 | S. cerevisiae deletion strains, locus YNR052C, strain pop2, stronger effect = lower value 1.01 | S. cerevisiae deletion strains, locus YOL012C, strain htz1 0.988 | S. cerevisiae deletion strains, locus YOL147C, strain pex11, stronger effect = lower value 1 | S. cerevisiae deletion strains, locus YOR001W, strain rrp6, stronger effect = lower value 0.976 | S. cerevisiae deletion strains, locus YOR061W, strain CKA2, stronger effect = lower value 0.991 | S. cerevisiae deletion strains, locus YOR069W, strain VPS5, stronger effect = lower value 1.01 | S. cerevisiae deletion strains, locus YOR070C, strain gyp1, stronger effect = lower value 1.02 | S. cerevisiae deletion strains, locus YOR080W, strain dia2, stronger effect = lower value 0.993 | S. cerevisiae deletion strains, locus YOR083W, strain WHI5, stronger effect = lower value 0.997 | S. cerevisiae deletion strains, locus YOR106W, strain vam3, stronger effect = lower value 1.02 | S. cerevisiae deletion strains, locus YOR136W, strain idh2, stronger effect = lower value 1.01 | S. cerevisiae deletion strains, locus YOR144C, strain elg1, stronger effect = lower value 0.996 | S. cerevisiae deletion strains, locus YOR184W, strain ser1, stronger effect = lower value 0.98 | S. cerevisiae deletion strains, locus YOR231W, strain MKK1, stronger effect = lower value 0.964 | S. cerevisiae deletion strains, locus YOR265W, strain rbl2, stronger effect = lower value 0.995 | S. cerevisiae deletion strains, locus YOR270C, strain vph1, stronger effect = lower value 1.01 | S. cerevisiae deletion strains, locus YOR290C, strain snf2, stronger effect = lower value 0.952 | S. cerevisiae deletion strains, locus YOR316C, strain cot1, stronger effect = lower value 1.02 | S. cerevisiae deletion strains, locus YPL051W, strain arl3, stronger effect = lower value 1 | S. cerevisiae deletion strains, locus YPL078C, strain atp4, stronger effect = lower value 1 | S. cerevisiae deletion strains, locus YPL106C, strain sse1, stronger effect = lower value 1 | S. cerevisiae deletion strains, locus YPL240C, strain hsp82, stronger effect = lower value 1 | S. cerevisiae deletion strains, locus YPL256C, strain CLN2, stronger effect = lower value 0.962 | S. cerevisiae deletion strains, locus YPR119W, strain clb2, stronger effect = lower value 1 | S. cerevisiae deletion strains, locus YPR141C, strain kar3, stronger effect = lower value 1 | S. cerevisiae deletion strains, locus YPR163C, strain tif3, stronger effect = lower value 1 | S. cerevisiae deletion strains, locus YPR167C, strain met16, stronger effect = lower value 1 | S. cerevisiae deletion strains, strain wtn01, stronger effect = lower value 0.997 | S. cerevisiae strains, strain wild type, stronger effect = lower value 0.999
